RXFP1 antag: blocks the human relaxin receptor RXFP1; 350,000 compounds, 0.59% hits; activity change, negative = inhibition, % at 57.5 µM; Q9HBX9; HEK293-RXFP1, relaxin-stimulated cAMP HTRF, 30 min; hits give low values;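 active means activity change of -60% or lower, but not beyond a set lower limit; inconclusive means change between -60% and -40%, or beyond the set limit; inactive means change above -40%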
pAkt inh: Akt phosphorylation inhibition | 360,000 compounds, 0.32% hits | AID 651550 | activity change, % for hits at 50 µM | Neuro2A IGF-stimulated pAkt S473 HTRF, 20 min; hits give low values; in the data active means activity change below about -80%; inconclusive means mostly about -51% to -80%
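Neuro2A cells (4,500/well, DMEM with 0.5% FBS) were treated with compound at a single 50 µM final concentration, stimulated with 6 nM IGF for 20 min at 37 °C, and lysed. Phospho-Akt Ser473 was read by HTRF as 665/615 ratio ×10^4.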
ClpP mod: qHTS Assay for Activators of ClpP; ATP-dependent Clp protease proteolytic subunit (Bacillus subtilis (strain 168)), P80244; purified B. subtilis ClpP, FRET peptide cleavage, 20 min; Potency, µM (series often up to 57.5 µM); 340,000 compounds, 1.9% hits; active means well fitted falling curve with a large enough effect; inconclusive means small, poorly fitted or top-dose-only effect; inactive means no such curve, though single readings can be large or run the other way; further: the source files actives as falling curves though it sought activators and does not explain the sign; nearly all actives have a fitted effect of over 65% in size
Target sequence (P80244 whole entry, looked up): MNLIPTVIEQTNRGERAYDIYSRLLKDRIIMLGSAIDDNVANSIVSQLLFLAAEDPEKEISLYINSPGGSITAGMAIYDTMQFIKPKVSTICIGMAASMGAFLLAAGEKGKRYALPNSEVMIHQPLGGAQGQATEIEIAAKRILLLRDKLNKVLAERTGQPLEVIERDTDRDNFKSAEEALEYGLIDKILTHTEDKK
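Buffer: 100 mM Tris/HCl pH8, 100 mM KCl, 0.05% low protease BSA, 2.5% glycerol, 0.01% Tween-20. ClpP 10 microg/mL final; 20 min RT; delta FRET normalized to ADEP and DMSO controls.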
gsp ag: agonists of gsp mutant (McCune-Albright syndrome); gsp mutant cells, cAMP HTRF, 30 min; Potency, µM (top dose mostly 76.9 µM), actives largely listed as activators; 340,000 compounds, 0.13% hits; AID 624287; active means well fitted activation curve with a large enough effect; inconclusive means small, poorly fitted or top-dose-only effect, or another doubt; inactive means no such curve, though single readings can be large or run the other way; cell line not stated here;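 further: phosphodiesterase inhibitor Ro 20-1724 added with compounds to block cAMP breakdown; nearly all actives have a fitted effect of over 60% in size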
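Cells in DMEM/10% FBS with G418 were pretreated with compounds in DMSO plus […] (300 uM stock) for 30 min at 37C. cAMP was measured by HTRF (cAMP-d2 plus anti-cAMP antibody-K) after 30 min at room temperature.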
RXFP1 ag: activates the human relaxin receptor RXFP1 | HEK293T-RXFP1 cAMP TR-FRET, 30 min; response scale: percent of porcine relaxin response, buffer zero | Potency, µM (highest dose often 57.5 µM), actives largely listed as activators | 370,000 compounds, 0.3% hits | AID 2676 | Q9HBX9; active means well fitted activation curve with a large enough effect; inconclusive means small, poorly fitted or top-dose-only effect; further: nearly all actives have a fitted effect of over 60% in size
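Agonist response is measured as cAMP accumulation in an RXFP1-transfected HEK293T line under PDE4 inhibition. Values are scaled between buffer-only and 29 nM porcine relaxin, and EC50s come from standard Hill equation fits.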
gsp antag: gsp mutant antagonism. gsp-mutant cells, cAMP HTRF, 30 min. Potency, µM (series often up to 76.9 µM), most hits filed as inhibitors. 340,000 compounds, 0.4% hits; calls by dose curve; cell line not stated here;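 further: intracellular cAMP measured with PDE inhibitor Ro 20-1724 present during compound exposure; nearly all actives have a fitted effect of over 65% in size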
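HTRF cAMP measurement after 30 min RT detection following 30 min, 37C compound treatment alongside […] (added as 300 uM solution) in G418-selected cells seeded at 2000/well and grown 16–24 h.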
Numbers stand for hits; [ ] = another dose, or the depositor's remark. An excerpt weighted towards active compounds, which were near 2.7% of everything screened.

How did ONC(=Nc1ccc(Cl)cc1)c1ccc(Cl)cc1 do in these assays?
RXFP1 antag: inactive; pAkt inh: inactive; ClpP mod: inactive; gsp ag: inactive; RXFP1 ag: inactive; gsp antag: inactive

Results for O=C(Nc1ccccc1C(=O)NCc1ccco1)c1ccco1 ?
RXFP1 antag: inactive; pAkt inh: inactive; ClpP mod: inactive; gsp ag: inactive; RXFP1 ag: inactive; gsp antag: inactive

Results for CN(C)c1ccc(C2NC(=O)c3ccccc3N2)cc1 (stereo not given) ?
RXFP1 antag: inactive; pAkt inh: inactive; ClpP mod: inactive; gsp ag: inactive[15.4 µM]; RXFP1 ag: inactive; gsp antag: inactive

What do the screens show for `Cc1ccc(S(=O)(=O)c2nnn3c2nc(NCCc2ccccc2)c2sccc23)cc1`?
RXFP1 antag: inactive; ClpP mod: 10µM; RXFP1 ag: inactive

Results for COc1ccc(-c2cc(C(F)(F)F)nc(SCCC(=O)Nc3cc(C)on3)n2)cc1 ?
RXFP1 antag: inactive; pAkt inh: inactive; ClpP mod: 35µM; gsp ag: inactive; RXFP1 ag: inactive; gsp antag: inactive

Results for CCCC(=O)NC(c1ccc(OC)cc1)c1c(O)ccc2ccccc12 (stereo not given) ?
RXFP1 antag: inactive; pAkt inh: inactive; gsp ag: inactive; RXFP1 ag: inactive; gsp antag: inactive

How did Cc1cc(C)cc(NC(=O)CCCn2c3ccccc3c(=O)c3ccccc32)c1 do in these assays?
RXFP1 antag: inactive; ClpP mod: inactive; RXFP1 ag: inactive

Results for OC1(c2ccc(Cl)c(Cl)c2)C[n+]2ccccc2N1Cc1ccccc1 (stereo not given) ?
RXFP1 antag: -69; pAkt inh: inactive; gsp ag: inactive[15.4 µM]; RXFP1 ag: inactive; gsp antag: inactive

How did O=C(O)c1ccccc1N/N=C/C1=C(N2CCOCC2)C(=C\c2ccccc2)/CC1 do in these assays?
RXFP1 antag: inactive; pAkt inh: inactive; gsp ag: inactive[15.4 µM]; RXFP1 ag: inactive; gsp antag: inactive

What do the screens show for `COc1ccc2nc(NC(=O)c3nc(S(=O)(=O)Cc4ccc(C)cc4)ncc3Cl)sc2c1`?
RXFP1 antag: -91; ClpP mod: inactive; RXFP1 ag: inactive

Results for COc1ccc(CNC(=O)C2Cc3c(-c4ccccc4Oc4ccccc4)ccnc3O2)cc1OC (stereo not given) ?
pAkt inh: inactive; ClpP mod: inactive

What do the screens show for `O=C(Nc1ccc(Cl)c(S(=O)(=O)N2CCOCC2)c1)c1ccc(OCC2CCCO2)cc1` (stereo not given)?
RXFP1 antag: inactive; pAkt inh: inactive; gsp ag: inactive; RXFP1 ag: inactive; gsp antag: 32µM

What do the screens show for `Cc1ccc(-c2nc3sccn3c2Nc2ccc(C)c(C)c2)cc1`?
RXFP1 antag: inactive; ClpP mod: inactive; RXFP1 ag: inactive

How did CC(=O)N1c2ccc(S(=O)(=O)N3CCC(C(=O)Nc4ccc(F)cc4)CC3)cc2CC1C (stereo not given) do in these assays?
RXFP1 antag: inactive; pAkt inh: inactive; ClpP mod: inactive; gsp ag: inactive; RXFP1 ag: inactive; gsp antag: 10µM

How did CCOC(=O)c1ccc(-c2ccc(CO)o2)cc1 do in these assays?
RXFP1 antag: inactive; pAkt inh: inactive; ClpP mod: 0.71µM; gsp ag: inactive; RXFP1 ag: inactive; gsp antag: inactive

How did COc1ccccc1CNC(=O)Cn1ncc2c3ccccc3n(Cc3ccccc3C)c2c1=O do in these assays?
RXFP1 antag: inactive; ClpP mod: inconclusive; RXFP1 ag: inactive

What do the screens show for `COCCCN1C(=O)C(O)=C(C(=O)c2ccc(C)o2)C1c1cccc(Br)c1` (stereo not given)?
RXFP1 antag: inactive; pAkt inh: inactive; ClpP mod: inactive; gsp ag: 12.6µM; RXFP1 ag: inconclusive; gsp antag: inactive

How did Cc1cc(OCc2cn3cccnc3n2)ccc1Cl do in these assays?
RXFP1 antag: inactive; pAkt inh: inactive; ClpP mod: 16µM; gsp ag: inactive; RXFP1 ag: inactive; gsp antag: inactive

How did COc1ccc(-c2cc(C(F)(F)F)nc(NCc3ccccc3)n2)cc1 do in these assays?
ClpP mod: inactive; RXFP1 ag: inactive

What do the screens show for `NC(=S)n1[nH]c(-c2ccc([N+](=O)[O-])cc2)c(N=Nc2cccc(Cl)c2)c1=O`?
RXFP1 antag: inactive; pAkt inh: inactive; gsp ag: inactive; RXFP1 ag: inactive; gsp antag: 25.1µM

Results for COc1ccc(OC)c(/C=N/NC(=O)CCN2CCN(C(c3ccccc3)c3ccccc3)CC2)c1 ?
RXFP1 antag: inactive; pAkt inh: inactive; ClpP mod: 28µM; gsp ag: inactive; RXFP1 ag: inactive; gsp antag: inactive

Results for CC(=O)Nc1ccc(NC(=O)Nc2cccc(Cl)c2)cc1 ?
RXFP1 antag: inactive; pAkt inh: inactive; ClpP mod: inactive; gsp ag: inactive; RXFP1 ag: inactive; gsp antag: inactive

Results for COc1cnc(N(C)C)nc1Sc1ccc(Cl)cc1 ?
RXFP1 antag: inactive; pAkt inh: inactive; ClpP mod: 32µM; gsp ag: inactive; RXFP1 ag: inactive; gsp antag: inactive

How did COc1ccc(S(=O)(=O)n2ccnc2)c2cccnc12 do in these assays?
RXFP1 antag: inactive; pAkt inh: inactive; ClpP mod: 13µM; gsp ag: inactive; RXFP1 ag: inactive; gsp antag: inactive

What do the screens show for `CCOC(=O)c1c(N)sc2c1CCN(Cc1ccccc1)C2`?
RXFP1 antag: inactive; ClpP mod: inactive

How did O=C(COc1cccc(F)c1)N1c2ccccc2Sc2ccccc21 do in these assays?
pAkt inh: inactive; ClpP mod: inactive; gsp ag: inactive; RXFP1 ag: inactive; gsp antag: inactive

How did COC(=O)c1sc(N2C(=O)C(O)=C(C(=O)c3ccc(C)o3)C2c2ccc(F)cc2)nc1C (stereo not given) do in these assays?
RXFP1 antag: inactive; pAkt inh: inactive; ClpP mod: inactive; gsp ag: inconclusive; RXFP1 ag: 8.91µM; gsp antag: inactive

Results for CC(C)CC(=O)Nc1nnc(SCc2cc(=O)n3ccccc3n2)s1 ?
RXFP1 antag: inactive; ClpP mod: inactive; RXFP1 ag: inactive

How did Cc1cc(N2CCN(C(=O)c3[nH]c(C(F)(F)F)nc3-c3ccccc3)CC2)c2ccccc2n1 do in these assays?
pAkt inh: inactive; ClpP mod: inactive

Results for COc1ccc(NC(=O)c2cc(-c3ccc(C)o3)nc3ccccc23)cc1OC ?
RXFP1 antag: inactive; pAkt inh: inactive; ClpP mod: 3.5µM; gsp ag: inactive; RXFP1 ag: inactive; gsp antag: inactive

High-throughput results from PubChem BioAssay.
